# Test results taken from PubChem BioAssay (NCI).
# About 83,000 compounds went through this panel and 20% of them were active in at least one assay; those are over-represented in the sample as a whole.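 Activity criterion: percent growth below 10, measured after cells in 96-well plates were exposed to a single compound concentration for 48 hours.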 A number with no mark means an inactive call. Active and inactive are the calls of the source.
# Tested on: SN12C renal
# Experiment: NCI-60 one-dose screen, 48 h (100 = growth as untreated, 0 = no growth, -100 = all killed)
# Settings: 10 µM unless noted
row,SMILES,growth
1,N#Cc1cccc(CN2CCC3=C(C2)C(=O)N(Cc2ccc(Cl)cc2)C2=NCCN23)c1,23.9%
2,COc1ccc(Oc2ccc(/C=N/NC(=O)CSc3nc4ccccc4c(=O)n3-c3ccc(Cl)cc3)cc2)cc1,52.7%
3,O=C(NNc1nc2cc(F)c(F)cc2n2c(CN3CC4CNCC4C3)ccc12)c1ncccn1 (stereo not drawn),25.8%
4,COc1cc(/C=C2\C(=O)Nc3cc(Cl)ccc32)ccc1OCc1ccc(F)cc1,95.9%
5,C#CCOc1ccc(/C=N\Nc2nc(-c3ccc(C)cc3)cs2)cc1OC,89.2%
6,C=CCOc1cccc(/C=C2\SC(=S)N(C3CC(=O)N(c4ccc(Br)cc4)C3=O)C2=O)c1 (stereo not drawn),92.8%
7,COc1ccc(S(=O)(=O)NCCCNc2nccc(-c3[nH]c(-c4ccccc4)nc3-c3ccc(Cl)c(O)c3)n2)cc1,84.2%
8,CCn1c2ccccc2c2cc(-n3nncc3-c3ccccc3)ccc21,25.4%
9,N#Cc1cccc(CN2CCC3=C(C2)C(=O)N(Cc2ccc(Cl)cc2)C2=NCCCN23)c1,22.1%
10,COc1ccc(COc2ccc(/C=C3\C(=O)Nc4ccccc43)cc2OC)cc1,99.6%
11,O=C(NNc1nc2cc(F)ccc2n2c(CN3CC4CNCC4C3)ccc12)c1cnccn1 (stereo not drawn),27.5%
12,COc1ccc2[nH]cc(-c3csc4nc(-c5ccccc5)cn34)c2c1,40.2%
13,COC(=O)C[Se]C(=O)Cc1c(C)n(C(=O)c2ccc(Cl)cc2)c2ccc(OC)cc12,57.1%
14,CCOc1ccc(NC2=C(Cl)C(=O)c3nc(C)ccc3C2=O)cc1,-57.3% (active)
15,COc1cccc(/C=C(/C)c2ccc3cccc(OC)c3[o+]2)c1O,97.3%
16,NC(N)=Nc1ccc(Oc2cccc(NC(N)=Nc3ccc(Cl)c(C(F)(F)F)c3)c2)cc1,31%
17,COc1ccc(CCOc2cc3c(cc2OC)CCN(C(=O)NCc2cocn2)C3c2ccc(C)cc2C)cc1 (stereo not drawn),19.7%
18,O=C1C(c2ccccc2)=C(N2CCc3ccccc32)OC1(Cl)Cl,77.5%
19,O=C(NNc1nc2cc(F)ccc2n2c(CN3CCCC3)ccc12)c1cnccn1,21%

row,SMILES,growth
1,O=C(NNc1nc2cc(F)cc(F)c2n2cccc12)c1cnccn1,25.5%
2,O=C(O)c1ccc(-n2cc(CNc3cc(F)c(F)c(F)c3)c(-c3ccc(F)cc3)n2)cc1,91.9%
3,COc1ccc(NC2=C(Cl)C(=O)c3nc(C)ccc3C2=O)cc1OC,90.5%
4,O=C(NNc1nc2cc(F)c(F)cc2n2c(CN3CC4CNCC4C3)ccc12)c1cnccn1 (stereo not drawn),22.1%
5,C[C@H](CCC(=O)NCc1ccc(C(=O)Nc2ccccc2N)cc1)[C@H]1CC[C@H]2[C@@H]3[C@@H](O)C[C@@H]4C[C@H](O)CC[C@]4(C)[C@H]3CC[C@]12C,69.5%
6,CC(=O)c1cc(C(=O)c2ccc(Br)cc2)n2cc(C)cc(C)c12,90.8%
7,NC(=O)c1cccc(-n2ccc3cc(NC(=O)Nc4ccc(N5CCOCC5)c(C(F)(F)F)c4)ccc32)n1,14.1%
8,COc1ccc2c(c1)c(CC(=O)[Se]CC(=O)O)c(C)n2C(=O)c1ccc(Cl)cc1,58.5%
9,CN(C)CCNC(=O)c1ccc(-c2nc3ccc4[nH]ncc4c3c3c2COCC3)cc1,5.07% (active)
10,COc1ccc2c(c1)c(CC(=O)[Se]CCC#N)c(C)n2C(=O)c1ccc(Cl)cc1,-82.6% (active)
11,CN1CCN(Cc2ccc(NC(=O)c3cncc(C#Cc4cnc5ccc(OCC(C)(C)O)nn45)c3)cc2C(F)(F)F)CC1,2.45% (active)
12,CNC(=O)c1cc(N2CCc3cc(NC(=O)Nc4ccc(Cl)c(C(F)(F)F)c4)ccc32)ccn1,65.2%
13,O=C(CSc1nc2ccccc2c(=O)n1-c1ccc(Cl)cc1)N/N=C/c1ccc(N2CCCCC2)cc1,62.4%
14,CCOc1ccc(C(=O)Nc2ncc(Cc3ccc(F)cc3)s2)cc1,36%
15,Cc1c(Cl)cccc1S(=O)(=O)Nc1ccc2c(c1)C(=O)N(C1CCC(=O)NC1=O)C2=O (stereo not drawn),89.4%
16,CC/C(=C/c1cc(OC)ccc1O)c1ccc2cc(OC)ccc2[o+]1,73.9%
17,COc1c(N2CC3CCCNC3C2)c(F)cc2c(=O)c(C(=O)N/N=C/c3ccc4c(c3)OCO4)cn(C3CC3)c12 (stereo not drawn),82.9%
18,CN1CCN(Cc2ccc(NC(=O)c3cncc(C#Cc4cnc5ccc(OCC6(C)COC6)nn45)c3)cc2C(F)(F)F)CC1,-76.2% (active)
19,O=C(NNc1nc2cc(F)c(F)cc2n2cccc12)c1cnccn1,39%
